# Inconclusive results are not listed. Entries that show only a call come without a potency. The source made the active and inactive calls. Calls come from the whole dose curve; as a rule, active = well fitted inhibition curve with a large enough effect; inconclusive = small, poorly fitted or top-dose-only effect; inactive = no such curve, though single readings can be large or run the other way.
# Experiment: Confirmatory qHTS for Identification of Small Molecule Inhibitors of Huntingtin Promoter Activity; note: nearly all actives have a fitted effect of over 65% in size
# Conditions: HEK293 HTT promoter firefly luciferase reporter, 24 h; series mostly up to 57.5 µM
# Method in brief: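 Plated reporter HEK293 cells (24 h) received library compounds at up to 57.5 uM final or 50 uM PTC124, incubated 24 h at 37C; firefly luciferase luminescence was then recorded with Dual-Glo reagent.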
# Potency is the fitted concentration of half-maximal effect.
row,SMILES,Potency
1,CC(C)(C)C(=O)NCCc1nc2ccccc2n1CCCCOc1ccc(Cl)cc1,26.9 µM (active)
2,O=C(NCc1ccccc1)c1cc2ccc3cccnc3c2[nH]1,inactive
3,O=C(Cn1cc(SCc2ccccc2F)c2ccccc21)N1CCCC1,inactive
4,O=C(NCc1cccc(Cl)c1)C1CCCN(c2nn3cc(-c4ccc(F)cc4)nc3s2)C1 (configuration not stated),12 µM (active)
5,CN(C)c1ccc(C(=C2C=CC(=[N+](C)C)C=C2)c2ccc(N(C)C)cc2)cc1,3.01 µM (active)
6,CC(C)[C@H](C(=O)Nc1ccc(C(=O)NO)cc1)c1ccccc1,inactive
7,Cc1ccc(C)c(-n2nnc(C(=O)Nc3ccc(Br)cc3)c2C)c1,inactive
8,CCS(=O)(=O)c1ncc(Cl)c(C(=O)NCc2ccc(OC)cc2)n1,19 µM (active)
9,CCC(=O)N1CCc2cc(S(=O)(=O)NCCC(=O)Nc3ccc(CC)cc3)ccc21,inactive
10,CC(C)c1ccc(NC(=O)C2CCN(c3nc(-c4ccc(C(C)C)cc4)no3)CC2)cc1,0.0953 µM (active)
11,CCN(Cc1ccccc1)C(=O)c1cc(-c2ccccc2)n[nH]1,inactive
12,COc1ccc(-c2nc(CSCC(=O)N3CCN(c4cc(Cl)ccc4C)CC3)c(C)o2)cc1,9.53 µM (active)
13,COc1ccc(C2C=C(c3ccc(Br)cc3)Nc3nnnn32)c(OC)c1 (configuration not stated),inactive
14,COc1ccc(S(=O)(=O)Nc2cc3c(cc2NCc2ccccc2)n(C)c(=O)n3C)cc1OC,inactive
15,Cc1ccc(CNC(=O)c2c(Nc3c(C)cccc3C)sc(C(=O)c3ccccc3)c2N)cc1,9.53 µM (active)
16,Cc1cccc(NC(=O)c2c(NC(=O)C(F)(F)F)sc3c2CCCCC3)c1,2.39 µM (active)
17,CCCCN1CC(c2nc3ccccc3n2CCCCOc2ccc(C)c(C)c2)CC1=O (configuration not stated),19 µM (active)
18,Cc1ccc(C)c(N2CCN(C(=O)C3CCN(c4nc(-c5ccc(C(C)C)cc5)no4)CC3)CC2)c1,0.239 µM (active)
19,O=c1c(O)c(-c2ccc(O)cc2)oc2cc(O)cc(O)c12,inactive

row,SMILES,Potency
1,Cc1ccc(CN(C(=O)COc2cccc(Cl)c2)c2ccccn2)o1,inactive
2,COc1ccc(Nc2nc(-c3ccc(C)cc3)nc3ccccc23)c(OC)c1,inactive
3,Cn1cc(CNCC2CCN(c3ncc(C(=O)NO)cn3)CC2)c2ccccc21,inactive
4,CCc1ccc(-n2c(SCC(=O)NC(C)CC)nc3n[nH]c(C)c3c2=N)cc1 (configuration not stated),inactive
5,C=Cc1ccc(Cn2c(C(=O)O)c(CNCc3ccccc3)c3ccc(C)cc32)cc1,21.3 µM (active)
6,O=C(Nc1cccc(Cl)c1)c1c(NC(=O)C(F)(F)F)sc2c1CCCC2,4.26 µM (active)
7,Cc1ccc(CN2CCSc3ccc(C(=O)NCC(C)c4ccccc4)cc32)cc1 (configuration not stated),inactive
8,Cc1csc2nc(COC(=O)c3ccccc3NC(=O)c3ccccc3Cl)cc(=O)n12,inactive
9,CCN(CC)CCOc1ccc(C(=C(Cl)c2ccccc2)c2ccccc2)cc1,inactive
10,CN(C)c1ccc(C(=O)NCCCCCCC(=O)NO)cc1,inactive
11,COc1ccc(-c2nnc(C3CCN(C(=O)c4ccccc4F)CC3)o2)cc1,inactive
12,O=C(Nc1ccc(Cl)c(Cl)c1)N(Cc1c[nH]c2ccccc12)C1CCCCC1,inactive
13,CCc1ccc(NC(=O)Nc2cn(C)c(=O)c3ccccc23)cc1,inactive
14,Cn1c(=O)n(C)c2cc(NS(=O)(=O)c3ccc(F)cc3)ccc21,inactive
15,Cc1cccc(CSc2cn(CC(=O)N3CCOCC3)c3ccccc23)c1,inactive
16,COc1ccc(N2CCN(C(=O)c3ccc4c(=O)n(CCc5ccc(OC)c(OC)c5)c(=O)[nH]c4c3)CC2)cc1,12 µM (active)
17,COc1ccccc1N=c1scc(-c2ccc(S(=O)(=O)N3CCCC3)cc2)n1C,4.78 µM (active)
18,Cc1[nH]c2ccccc2c1CCNCc1ccc(C=CC(=O)NO)cc1,inactive

# — PubChem BioAssay AID1508621 (National Center for Advancing Translational Sciences (NCATS), 2021)
